# Measured values taken from article PMC7862700, “An all-to-all approach to the identification of sequence-specific readers for epigenetic DNA modifications on cytosine”.
# What was measured:
# Test in all cases: DAPPL (digital affinity profiling via proximity ligation, sequencing); 10 mM Tris-HCl pH 7.5, 50 mM NaCl, 1 mM DTT, 4% glycerol, room temperature, 30 min; GST-TFs on glutathione beads, 16-mer random dsDNA library, 0.1% formaldehyde crosslink after washing; high values mean tight binding
# [1] = target: T1, FLI1 (Homo sapiens, UniProt Q01543 1-452); settings: protein: recombinant; tags: N-terminal GST; dsDNA, one strand shown
# T1 sequence: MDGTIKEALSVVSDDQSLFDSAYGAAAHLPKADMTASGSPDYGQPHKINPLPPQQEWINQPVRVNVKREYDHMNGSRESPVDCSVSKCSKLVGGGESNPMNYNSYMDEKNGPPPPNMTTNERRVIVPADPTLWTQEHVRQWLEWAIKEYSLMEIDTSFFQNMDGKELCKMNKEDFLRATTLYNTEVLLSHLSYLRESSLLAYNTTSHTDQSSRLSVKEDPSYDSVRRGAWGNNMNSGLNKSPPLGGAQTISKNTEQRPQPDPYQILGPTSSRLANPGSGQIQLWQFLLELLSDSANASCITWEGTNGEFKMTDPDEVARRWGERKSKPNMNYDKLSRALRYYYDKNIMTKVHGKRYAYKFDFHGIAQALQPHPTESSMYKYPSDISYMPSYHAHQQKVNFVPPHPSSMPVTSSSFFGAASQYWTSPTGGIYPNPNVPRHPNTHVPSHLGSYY
# How it was run: (§1)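 The binding signal reported is, for every hexamer, its read frequency for a factor over its read frequency for the tag-only sample. Reads came from pools of yeast-expressed, GST-fused human transcription factors on glutathione beads, barcoded with DNA and mixed with that sample, which were incubated with 200 nmole of a random double-stranded 16-mer DNA library in Tris/NaCl/DTT/glycerol buffer at room temperature for 30 min. After washing, the pools were crosslinked with 0.1% formaldehyde, proximity-ligated with BsaI/T4 ligase for 1 h at 37 °C, PCR-amplified and sequenced on an Illumina NextSeq500.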
# [2] = target: T2, ELK1 (Homo sapiens, UniProt P19419 1-428); settings: protein: recombinant; tags: N-terminal GST; dsDNA, one strand shown
# T2 sequence: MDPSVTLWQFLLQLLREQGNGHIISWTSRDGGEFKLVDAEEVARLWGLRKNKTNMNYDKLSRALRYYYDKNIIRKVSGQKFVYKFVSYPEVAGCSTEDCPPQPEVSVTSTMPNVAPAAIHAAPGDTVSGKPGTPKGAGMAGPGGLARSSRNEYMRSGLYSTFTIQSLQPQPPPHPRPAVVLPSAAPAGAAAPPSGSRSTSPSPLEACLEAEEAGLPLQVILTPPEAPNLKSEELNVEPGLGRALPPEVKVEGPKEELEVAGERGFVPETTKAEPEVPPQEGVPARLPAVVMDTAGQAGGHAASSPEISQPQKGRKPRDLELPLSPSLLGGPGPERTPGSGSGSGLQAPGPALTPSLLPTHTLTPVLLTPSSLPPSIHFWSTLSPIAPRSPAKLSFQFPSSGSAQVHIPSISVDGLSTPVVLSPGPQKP
# How it was run: as §1
# [3] = target: T3, GABPA (Homo sapiens, UniProt Q06546 1-454); settings: protein: recombinant; tags: N-terminal GST; dsDNA, one strand shown
# T3 sequence: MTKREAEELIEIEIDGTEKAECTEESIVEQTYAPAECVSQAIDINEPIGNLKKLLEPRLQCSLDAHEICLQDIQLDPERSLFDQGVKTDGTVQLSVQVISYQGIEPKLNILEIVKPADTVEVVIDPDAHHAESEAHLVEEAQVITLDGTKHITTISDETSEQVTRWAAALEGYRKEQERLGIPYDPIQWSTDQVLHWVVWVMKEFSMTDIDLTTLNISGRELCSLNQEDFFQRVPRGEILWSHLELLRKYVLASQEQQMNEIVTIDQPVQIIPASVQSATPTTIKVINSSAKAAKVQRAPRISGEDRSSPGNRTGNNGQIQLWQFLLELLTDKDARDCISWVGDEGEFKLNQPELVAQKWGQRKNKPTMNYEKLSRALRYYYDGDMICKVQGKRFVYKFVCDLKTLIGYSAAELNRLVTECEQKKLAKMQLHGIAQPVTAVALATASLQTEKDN
# How it was run: as §1
# [4] = target: T4, ERG (Homo sapiens, UniProt P11308 1-479); settings: protein: recombinant; tags: N-terminal GST; dsDNA, one strand shown
# T4 sequence: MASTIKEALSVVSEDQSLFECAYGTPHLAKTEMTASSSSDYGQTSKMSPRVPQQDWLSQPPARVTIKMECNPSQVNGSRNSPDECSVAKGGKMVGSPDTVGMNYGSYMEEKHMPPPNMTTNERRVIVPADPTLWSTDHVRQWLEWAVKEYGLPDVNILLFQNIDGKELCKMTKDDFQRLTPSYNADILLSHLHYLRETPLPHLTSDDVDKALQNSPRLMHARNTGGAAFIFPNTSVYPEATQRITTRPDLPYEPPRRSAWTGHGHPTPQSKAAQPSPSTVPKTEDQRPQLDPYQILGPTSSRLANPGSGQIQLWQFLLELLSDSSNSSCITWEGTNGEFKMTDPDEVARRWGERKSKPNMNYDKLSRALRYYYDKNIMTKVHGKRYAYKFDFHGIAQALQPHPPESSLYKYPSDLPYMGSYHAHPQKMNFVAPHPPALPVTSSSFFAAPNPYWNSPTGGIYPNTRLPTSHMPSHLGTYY
# How it was run: as §1
# [5] = target: ELF1 (Homo sapiens, UniProt P32519 1-619); settings: protein: recombinant; tags: N-terminal GST; dsDNA, one strand shown
# ELF1, sequence (P32519 whole entry): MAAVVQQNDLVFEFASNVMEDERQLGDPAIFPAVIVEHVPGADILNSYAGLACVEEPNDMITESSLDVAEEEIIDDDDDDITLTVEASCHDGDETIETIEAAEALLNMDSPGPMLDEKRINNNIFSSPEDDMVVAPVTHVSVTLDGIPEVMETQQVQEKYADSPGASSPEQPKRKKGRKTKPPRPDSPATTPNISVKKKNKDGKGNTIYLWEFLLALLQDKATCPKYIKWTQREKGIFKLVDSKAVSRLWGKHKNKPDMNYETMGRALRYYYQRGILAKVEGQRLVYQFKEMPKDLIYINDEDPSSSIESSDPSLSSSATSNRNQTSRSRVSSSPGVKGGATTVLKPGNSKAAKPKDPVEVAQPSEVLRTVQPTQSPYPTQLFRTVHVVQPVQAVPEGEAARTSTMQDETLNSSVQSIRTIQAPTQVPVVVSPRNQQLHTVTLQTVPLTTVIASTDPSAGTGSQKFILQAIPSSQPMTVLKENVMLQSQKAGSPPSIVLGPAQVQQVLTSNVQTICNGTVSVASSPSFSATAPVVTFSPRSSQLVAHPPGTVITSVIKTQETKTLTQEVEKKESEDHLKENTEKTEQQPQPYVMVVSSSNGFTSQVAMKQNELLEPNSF
# How it was run: as §1
# [6] = target: T5, EHF (Homo sapiens, UniProt Q9NZC4 1-300); settings: protein: recombinant; tags: N-terminal GST; dsDNA, one strand shown
# T5 sequence: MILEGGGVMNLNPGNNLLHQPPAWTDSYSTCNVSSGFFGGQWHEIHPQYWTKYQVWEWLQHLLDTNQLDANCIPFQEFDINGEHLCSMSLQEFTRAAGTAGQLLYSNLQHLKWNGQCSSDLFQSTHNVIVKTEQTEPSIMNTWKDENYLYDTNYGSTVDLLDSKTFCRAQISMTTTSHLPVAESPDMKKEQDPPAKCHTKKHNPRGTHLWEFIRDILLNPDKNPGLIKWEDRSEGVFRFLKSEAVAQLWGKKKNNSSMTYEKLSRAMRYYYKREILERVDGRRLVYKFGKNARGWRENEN
# How it was run: as §1
# [7] = target: SPI1 (Homo sapiens, UniProt P17947 1-270); settings: protein: recombinant; tags: N-terminal GST; dsDNA, one strand shown
# How it was run: as §1
# [8] = target: SPIB (Homo sapiens, UniProt Q01892 1-262); settings: protein: recombinant; tags: N-terminal GST; dsDNA, one strand shown
# SPIB, sequence (Q01892 whole entry): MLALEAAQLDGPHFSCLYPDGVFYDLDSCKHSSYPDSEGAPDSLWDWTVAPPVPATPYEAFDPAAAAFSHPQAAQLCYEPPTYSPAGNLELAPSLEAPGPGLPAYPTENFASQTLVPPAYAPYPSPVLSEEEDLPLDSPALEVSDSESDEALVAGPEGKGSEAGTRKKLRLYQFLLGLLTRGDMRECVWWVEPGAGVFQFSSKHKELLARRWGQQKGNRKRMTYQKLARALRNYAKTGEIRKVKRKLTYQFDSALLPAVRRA
# How it was run: as §1
# [9] = target: T6, ELK3 (Homo sapiens, UniProt P41970 1-407); settings: protein: recombinant; tags: N-terminal GST; dsDNA, one strand shown
# T6 sequence: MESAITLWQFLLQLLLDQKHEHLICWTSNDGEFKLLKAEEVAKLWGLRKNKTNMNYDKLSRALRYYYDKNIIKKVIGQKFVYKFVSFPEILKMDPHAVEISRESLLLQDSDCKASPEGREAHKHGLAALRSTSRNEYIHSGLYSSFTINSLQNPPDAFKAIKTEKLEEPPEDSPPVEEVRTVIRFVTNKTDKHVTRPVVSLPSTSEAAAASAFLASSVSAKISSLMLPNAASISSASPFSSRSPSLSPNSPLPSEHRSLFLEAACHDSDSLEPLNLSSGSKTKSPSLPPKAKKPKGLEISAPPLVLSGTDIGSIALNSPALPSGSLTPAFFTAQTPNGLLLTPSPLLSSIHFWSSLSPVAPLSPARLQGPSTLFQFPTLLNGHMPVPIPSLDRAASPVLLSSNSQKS
# How it was run: as §1
# [10] = target: T7, FEV (Homo sapiens, UniProt Q99581 1-238); settings: protein: recombinant; tags: N-terminal GST; dsDNA, one strand shown
# T7 sequence: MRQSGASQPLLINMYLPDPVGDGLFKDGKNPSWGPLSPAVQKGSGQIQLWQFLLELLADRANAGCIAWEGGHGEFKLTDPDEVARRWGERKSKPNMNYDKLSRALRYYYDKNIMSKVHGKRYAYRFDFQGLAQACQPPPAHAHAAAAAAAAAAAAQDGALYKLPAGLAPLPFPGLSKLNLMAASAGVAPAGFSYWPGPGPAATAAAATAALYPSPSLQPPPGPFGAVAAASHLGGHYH
# How it was run: as §1
# [11] = target: ETV5 (Homo sapiens, UniProt P41161 1-510); settings: protein: recombinant; tags: N-terminal GST; dsDNA, one strand shown
# ETV5, sequence (P41161 whole entry): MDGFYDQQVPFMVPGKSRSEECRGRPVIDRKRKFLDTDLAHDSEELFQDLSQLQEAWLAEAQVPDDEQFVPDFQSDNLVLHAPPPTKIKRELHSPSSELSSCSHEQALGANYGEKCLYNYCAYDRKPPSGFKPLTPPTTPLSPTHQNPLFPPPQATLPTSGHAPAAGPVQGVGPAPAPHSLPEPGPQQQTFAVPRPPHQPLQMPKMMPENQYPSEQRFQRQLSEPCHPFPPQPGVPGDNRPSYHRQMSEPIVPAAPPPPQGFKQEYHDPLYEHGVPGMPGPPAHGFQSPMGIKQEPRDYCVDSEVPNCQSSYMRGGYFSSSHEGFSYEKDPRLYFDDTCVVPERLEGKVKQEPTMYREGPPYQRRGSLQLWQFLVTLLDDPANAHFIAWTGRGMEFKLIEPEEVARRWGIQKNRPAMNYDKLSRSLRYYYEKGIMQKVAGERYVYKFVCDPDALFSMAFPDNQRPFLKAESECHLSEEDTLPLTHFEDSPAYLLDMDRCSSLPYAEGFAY
# How it was run: as §1
# [12] = target: HSF1 (Homo sapiens, UniProt Q00613 1-529); settings: protein: recombinant; tags: N-terminal GST; chain copies: 3; dsDNA, one strand shown
# HSF1, sequence (Q00613 whole entry): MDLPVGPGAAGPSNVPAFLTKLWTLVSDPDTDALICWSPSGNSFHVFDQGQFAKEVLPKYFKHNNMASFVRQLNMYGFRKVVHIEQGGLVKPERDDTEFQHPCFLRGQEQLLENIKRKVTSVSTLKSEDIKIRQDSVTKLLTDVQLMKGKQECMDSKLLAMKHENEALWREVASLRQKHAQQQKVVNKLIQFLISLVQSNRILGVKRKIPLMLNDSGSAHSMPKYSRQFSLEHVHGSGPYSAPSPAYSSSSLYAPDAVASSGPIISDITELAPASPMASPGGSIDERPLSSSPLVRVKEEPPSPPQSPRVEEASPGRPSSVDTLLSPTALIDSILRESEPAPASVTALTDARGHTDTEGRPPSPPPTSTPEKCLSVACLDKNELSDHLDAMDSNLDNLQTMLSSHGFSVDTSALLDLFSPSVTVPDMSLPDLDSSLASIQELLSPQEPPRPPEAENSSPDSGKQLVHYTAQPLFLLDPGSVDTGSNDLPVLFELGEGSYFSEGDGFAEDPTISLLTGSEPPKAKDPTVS
# How it was run: as §1
# [13] = target: T8, SPIC (Homo sapiens, UniProt Q8N5J4 1-248); settings: protein: recombinant; tags: N-terminal GST; dsDNA, one strand shown
# T8 sequence: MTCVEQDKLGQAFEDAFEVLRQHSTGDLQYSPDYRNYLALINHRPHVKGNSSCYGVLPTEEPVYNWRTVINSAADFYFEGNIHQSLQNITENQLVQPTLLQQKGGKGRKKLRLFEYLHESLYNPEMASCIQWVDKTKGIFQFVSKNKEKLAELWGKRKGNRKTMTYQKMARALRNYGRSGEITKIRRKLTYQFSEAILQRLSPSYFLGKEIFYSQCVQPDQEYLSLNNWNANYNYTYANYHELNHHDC
# How it was run: as §1
# [14] = target: ELF4 (Homo sapiens, UniProt Q99607 1-663); settings: protein: recombinant; tags: N-terminal GST; dsDNA, one strand shown
# ELF4, sequence (Q99607 whole entry): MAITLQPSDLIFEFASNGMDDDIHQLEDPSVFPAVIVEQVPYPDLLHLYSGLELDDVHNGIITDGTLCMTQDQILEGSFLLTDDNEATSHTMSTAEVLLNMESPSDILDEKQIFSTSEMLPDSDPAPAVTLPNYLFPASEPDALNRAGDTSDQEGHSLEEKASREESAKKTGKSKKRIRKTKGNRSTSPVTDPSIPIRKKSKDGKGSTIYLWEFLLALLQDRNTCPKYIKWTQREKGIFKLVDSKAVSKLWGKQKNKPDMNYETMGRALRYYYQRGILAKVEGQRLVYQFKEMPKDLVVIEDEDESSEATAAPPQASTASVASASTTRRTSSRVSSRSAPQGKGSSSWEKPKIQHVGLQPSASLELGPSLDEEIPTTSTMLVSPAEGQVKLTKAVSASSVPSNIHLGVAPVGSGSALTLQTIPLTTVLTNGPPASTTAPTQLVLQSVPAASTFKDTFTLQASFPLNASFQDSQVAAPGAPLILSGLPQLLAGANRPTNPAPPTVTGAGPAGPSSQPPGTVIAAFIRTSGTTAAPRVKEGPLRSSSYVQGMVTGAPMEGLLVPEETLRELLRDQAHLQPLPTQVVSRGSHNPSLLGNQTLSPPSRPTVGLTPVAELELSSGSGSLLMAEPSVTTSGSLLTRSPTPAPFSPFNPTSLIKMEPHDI
# How it was run: as §1
# [15] = target: T9, ELK4 (Homo sapiens, UniProt P28324-2 1-405); settings: protein: recombinant; tags: N-terminal GST; dsDNA, one strand shown
# T9 sequence: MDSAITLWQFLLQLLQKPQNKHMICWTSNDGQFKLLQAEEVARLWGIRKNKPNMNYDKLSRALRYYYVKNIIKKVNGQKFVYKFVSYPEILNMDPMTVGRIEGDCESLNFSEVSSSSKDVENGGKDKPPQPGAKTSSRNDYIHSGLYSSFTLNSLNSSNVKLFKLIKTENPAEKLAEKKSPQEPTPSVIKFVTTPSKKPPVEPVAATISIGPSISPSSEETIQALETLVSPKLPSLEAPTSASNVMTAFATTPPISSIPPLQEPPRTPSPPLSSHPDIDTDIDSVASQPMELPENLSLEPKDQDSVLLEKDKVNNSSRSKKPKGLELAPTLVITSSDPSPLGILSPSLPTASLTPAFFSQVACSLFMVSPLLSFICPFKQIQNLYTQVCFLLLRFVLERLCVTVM
# How it was run: as §1
# [16] = target: T10, ETV2 (Homo sapiens, UniProt O00321 1-342); settings: protein: recombinant; tags: N-terminal GST; dsDNA, one strand shown
# T10 sequence: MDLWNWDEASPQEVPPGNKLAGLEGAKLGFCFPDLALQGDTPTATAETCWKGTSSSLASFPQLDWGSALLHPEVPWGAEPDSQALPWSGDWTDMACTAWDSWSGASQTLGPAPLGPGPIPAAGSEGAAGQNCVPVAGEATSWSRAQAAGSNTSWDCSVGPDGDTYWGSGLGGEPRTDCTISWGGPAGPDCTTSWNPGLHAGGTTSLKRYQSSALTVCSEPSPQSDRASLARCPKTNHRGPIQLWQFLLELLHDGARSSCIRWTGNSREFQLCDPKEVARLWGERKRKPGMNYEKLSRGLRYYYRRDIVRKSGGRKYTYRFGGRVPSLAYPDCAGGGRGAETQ
# How it was run: as §1
# [17] = target: T11, ELF3 (Homo sapiens, UniProt P78545 1-371); settings: protein: recombinant; tags: N-terminal GST; dsDNA, one strand shown
# T11 sequence: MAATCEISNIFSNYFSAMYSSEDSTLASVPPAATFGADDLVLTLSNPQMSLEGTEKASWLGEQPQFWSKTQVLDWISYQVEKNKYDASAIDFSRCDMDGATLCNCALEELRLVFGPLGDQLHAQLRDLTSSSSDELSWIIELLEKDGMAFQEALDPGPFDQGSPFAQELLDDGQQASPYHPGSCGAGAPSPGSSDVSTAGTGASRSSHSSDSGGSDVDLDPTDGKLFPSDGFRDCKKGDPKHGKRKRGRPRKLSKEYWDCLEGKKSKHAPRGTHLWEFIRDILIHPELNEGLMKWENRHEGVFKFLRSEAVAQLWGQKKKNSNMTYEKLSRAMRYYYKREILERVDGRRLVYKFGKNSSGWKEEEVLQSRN
# How it was run: as §1
# [18] = target: ETV1 (Homo sapiens, UniProt P50549 1-477); settings: protein: recombinant; tags: N-terminal GST; dsDNA, one strand shown
# ETV1, sequence (P50549 whole entry): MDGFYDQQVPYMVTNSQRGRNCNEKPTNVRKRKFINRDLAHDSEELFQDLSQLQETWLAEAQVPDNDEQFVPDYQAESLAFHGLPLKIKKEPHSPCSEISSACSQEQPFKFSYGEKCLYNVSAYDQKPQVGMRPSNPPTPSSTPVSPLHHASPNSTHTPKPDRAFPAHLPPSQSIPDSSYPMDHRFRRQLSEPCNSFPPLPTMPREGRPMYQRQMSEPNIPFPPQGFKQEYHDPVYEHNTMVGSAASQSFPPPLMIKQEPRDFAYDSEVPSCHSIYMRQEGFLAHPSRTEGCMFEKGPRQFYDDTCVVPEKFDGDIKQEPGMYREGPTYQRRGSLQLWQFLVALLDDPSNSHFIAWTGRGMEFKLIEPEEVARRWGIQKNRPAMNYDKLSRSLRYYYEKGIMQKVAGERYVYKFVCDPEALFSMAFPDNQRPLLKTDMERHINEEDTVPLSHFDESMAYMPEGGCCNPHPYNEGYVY
# How it was run: as §1
sequence,measurement,setting,value
TTCCGT,binding signal,[1],"1.79 fold enrichment (6-mer frequency, TF over GST control)"
same,binding signal,[2],"2.11 fold enrichment (6-mer frequency, TF over GST control)"
same,binding signal,[3],"1.76 fold enrichment (6-mer frequency, TF over GST control)"
same,binding signal,[4],"2.13 fold enrichment (6-mer frequency, TF over GST control)"
same,binding signal,[5],"1.74 fold enrichment (6-mer frequency, TF over GST control)"
same,binding signal,[6],"2 fold enrichment (6-mer frequency, TF over GST control)"
same,binding signal,[7],"2.14 fold enrichment (6-mer frequency, TF over GST control)"
same,binding signal,[8],"2.07 fold enrichment (6-mer frequency, TF over GST control)"
same,binding signal,[9],"1.86 fold enrichment (6-mer frequency, TF over GST control)"
same,binding signal,[10],"1.86 fold enrichment (6-mer frequency, TF over GST control)"
same,binding signal,[11],"1.99 fold enrichment (6-mer frequency, TF over GST control)"
same,binding signal,[12],"1.02 fold enrichment (6-mer frequency, TF over GST control)"
same,binding signal,[13],"2.02 fold enrichment (6-mer frequency, TF over GST control)"
same,binding signal,[14],"1.67 fold enrichment (6-mer frequency, TF over GST control)"
same,binding signal,[15],"1.89 fold enrichment (6-mer frequency, TF over GST control)"
same,binding signal,[16],"1.88 fold enrichment (6-mer frequency, TF over GST control)"
same,binding signal,[17],"1.74 fold enrichment (6-mer frequency, TF over GST control)"
same,binding signal,[18],"1.82 fold enrichment (6-mer frequency, TF over GST control)"
